Screening data from PubChem.
PI4K2A inh: inhibitors of human PI4K2A; Q9BTU6; purified PI4K2A, ADP-Glo luminescence, 1 h; active compounds read low; activity change, negative = inhibition, % at 76.9 µM; 0.13% of 420,000 active; AID 1346378; in the data active = activity change below about -50%; inconclusive = mostly about -30% to -49%;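 note: -100% = wells without enzyme as full effect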
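ADP-Glo luminescence measured ADP generated by PI4K2A enzyme (4 ug/mL before mixing) with 1.2 mM PI substrate (pre-mix) and 300 microM ATP (pre-mix). Tris pH7.5 buffer with MgCl2, Triton X-100; 1 h reaction at ambient temperature.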
VDR inh: inhibitors of human vitamin D receptor. AID 504847. P11473. VDR-SRC2-3 peptide fluorescence polarization, 2 h. 0.93% of 400,000 active. Potency, µM, for inactives: max response, negative = inhibition, most hits filed as inhibitors; note: potency is the fitted concentration of half-maximal effect
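Fluorescence polarization assay measuring small-molecule disruption of VDR binding to the coregulator peptide SRC2-3. Compounds were pin-transferred (23 nl) into the reagent mix and incubated 2 h at room temperature before reading.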
PLK1 PBD inh: inhibitors of human PLK1 polo-box domain binding. 2.8% of 360,000 active. Plk1 PBD binding of FITC phosphopeptide, fluorescence polarization. Potency, µM, for inactives: max response, negative = inhibition, actives largely listed as inhibitors. AID 720504. P53350; note: potency is the fitted concentration of half-maximal effect; series mostly up to about 57 µM; nearly all actives have a fitted effect of over 65% in size
Target sequence (P53350 whole entry, looked up, the tested form may be a part): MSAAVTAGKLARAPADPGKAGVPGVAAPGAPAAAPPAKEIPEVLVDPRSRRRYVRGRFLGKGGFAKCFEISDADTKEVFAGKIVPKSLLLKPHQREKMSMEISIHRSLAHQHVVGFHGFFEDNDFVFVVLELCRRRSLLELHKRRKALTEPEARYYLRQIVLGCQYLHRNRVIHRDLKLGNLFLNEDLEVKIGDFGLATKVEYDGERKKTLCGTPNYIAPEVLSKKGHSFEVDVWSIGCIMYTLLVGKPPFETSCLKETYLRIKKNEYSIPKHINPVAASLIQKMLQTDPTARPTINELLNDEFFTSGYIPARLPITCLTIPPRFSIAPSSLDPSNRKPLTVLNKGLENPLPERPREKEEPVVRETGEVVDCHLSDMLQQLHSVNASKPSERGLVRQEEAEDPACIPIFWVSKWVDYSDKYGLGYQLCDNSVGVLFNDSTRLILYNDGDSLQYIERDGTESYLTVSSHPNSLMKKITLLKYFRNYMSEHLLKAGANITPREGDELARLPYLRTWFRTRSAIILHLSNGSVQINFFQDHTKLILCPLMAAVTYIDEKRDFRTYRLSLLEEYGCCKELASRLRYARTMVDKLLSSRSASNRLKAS
KAT2A inh: blocks human GCN5L2 histone acetyltransferase; 0.21% of 390,000 active; Potency, µM (highest dose often 58.9 µM), inactives show at the top dose activity change, negative = inhibition, usual class: inhibitors; GCN5L2 HAT assay, ThioGlo1 CoA-SH fluorescence; AID 504327; note: potency is the fitted concentration of half-maximal effect
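Fluorescence readout, Ex340nm/Em540nm: ThioGlo1 (50uM final) reacts with free CoA thiol released as 20nM GCN5L2 acetylates H3(1-25) peptide (75uM) using acetyl-CoA (70uM). Compound and enzyme sat 15 min beforehand; 20 min room-temperature reaction.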
GLS inh: glutaminase GLS (human) inhibition; 0.21% of 410,000 active; GLS enzymatic activity, qHTS titration; O94925; AID 624170; Potency, µM (top dose mostly 45.5 µM), without a hit: at the highest dose activity change, negative = inhibition, actives largely listed as inhibitors; note: potency is the fitted concentration of half-maximal effect
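hKGA; 45 mM KH2PO4 pH 8.2 + 0.02% Tween-20; cpd via pin tool; 1 mM Gln soln; GluOx/HRP/Amplex Red; RT 30 min; fluor. t0 & final.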
An asterisk follows results filed as active. Only some compounds are listed: those with a hit (about 3.1% of all), similar ones and a draw of the others. Unless noted, calls come from the whole dose curve; as a rule, active = well fitted curve in the direction sought with a large enough effect; inconclusive = small, poorly fitted or top-dose-only effect, or another doubt; inactive = no such curve, though single readings can be large; an effect the other way counts as inactive or inconclusive. Unless noted, % is set by controls: 0 for no effect and ±100 for the full control effect.

What do the screens show for `CCC(=O)N(C)CCc1cc2c(c(OC)c1/C=N/NC(=O)c1ccc(Br)cc1)OCO2`?
PI4K2A inh: -2.2; VDR inh: inconclusive; PLK1 PBD inh: 23.8µM*; KAT2A inh: -7.3%; GLS inh: 9.4%

How did COc1ccc(CNS(=O)(=O)c2ccc(F)c(C(=O)Nc3c(C)cc(C)cc3C)c2)cc1 do in these assays?
PI4K2A inh: -0.3; VDR inh: 11.1%; KAT2A inh: -2.3%; GLS inh: -0.5%

Results for COc1cccc2cc(-c3cc(=O)oc4cc(C)c(OCC(C)=O)cc34)oc12 ?
PI4K2A inh: -2.6; VDR inh: -17.1%; PLK1 PBD inh: 16.8µM*; KAT2A inh: 1.1%; GLS inh: -6.1%

Results for CCOC(=O)c1c(NC(=O)c2cc(-c3cccc(OC)c3)on2)sc2c1CCCC2 ?
PI4K2A inh: 0.3; VDR inh: 79.4µM*; KAT2A inh: -21.3%; GLS inh: 2.5%

How did COc1cc(/C=C2/C(=O)NN(c3ccc(C)c(Cl)c3)C2=O)cc([N+](=O)[O-])c1O do in these assays?
PI4K2A inh: -3.8; VDR inh: inconclusive; PLK1 PBD inh: inconclusive; KAT2A inh: -22.0%; GLS inh: -30.0%

How did Cn1c(NCCCCO)nc2c1c(=O)n(Cc1ccc(Cl)cc1)c(=O)n2C do in these assays?
PI4K2A inh: -3.1; VDR inh: -0.1%; KAT2A inh: 3.5%; GLS inh: 12.6µM*

Results for CC(C)CC(=O)Nc1cccc(-c2nc3ccccc3[nH]2)c1 ?
PI4K2A inh: -7.7; VDR inh: inconclusive; PLK1 PBD inh: 26.7µM*; KAT2A inh: 2.7%; GLS inh: 56.8%

Results for C[C@@H](O)[C@@H]1C(=O)N2C(C(=O)O)=C([C@H]3CCCO3)S[C@H]12 ?
KAT2A inh: 2.9%; GLS inh: 2.2%

Results for Cc1cc(NS(=O)(=O)c2ccc(NC(=O)CSc3nc4sc(C(=O)O)c(C)c4c(=O)[nH]3)cc2)no1 ?
PI4K2A inh: -3.9; VDR inh: -26.8%; PLK1 PBD inh: 26.7µM*; KAT2A inh: -1.8%; GLS inh: -1.1%

What do the screens show for `CC(C)CN1C(=O)[C@@]2(CC(=O)N(C)C2c2ccccc2)c2cc(-n3cc(CCCC#N)nn3)ccc21` (stereo partly specified)?
PI4K2A inh: -3.4

Results for Cc1ccc(NC(=O)Cn2c(=O)c3ccccc3n3nncc23)cc1 ?
PI4K2A inh: 4.2; VDR inh: -2.4%; KAT2A inh: -8.1%; GLS inh: -11.1%

Results for C[C@@H]1C[C@H]2[C@@H](Cc3ccccc3)C(=O)N3[C@H](c4ccccc4)[C@H](C)C[C@H]3[C@@H](Cc3ccccc3)C(=O)N2[C@@H]1c1ccccc1 ?
PI4K2A inh: 0.2

Results for COC(CNC(=O)[C@H](Cc1c[nH]c2ccccc12)NC1(C(=O)NC2CCCCC2)CCCCC1)OC ?
PI4K2A inh: 0.8

What do the screens show for `COc1cccc(-c2coc3cc4oc(=O)c(CCC(=O)O)c(C)c4cc23)c1`?
PI4K2A inh: 1.9; VDR inh: -21.2%; PLK1 PBD inh: -7.3%; KAT2A inh: 3.5%; GLS inh: 12.6µM*

What do the screens show for `Cc1c(Cl)cccc1NC(=S)NCc1cccn1C`?
PI4K2A inh: -1.9; VDR inh: inconclusive; PLK1 PBD inh: 16.8µM*; KAT2A inh: 3.5%; GLS inh: 26.7%

How did CCOc1ccc(/C=C/C(=O)Nc2ccc(N3CCOCC3)cc2)cc1 do in these assays?
PI4K2A inh: -8.1; VDR inh: inconclusive; PLK1 PBD inh: 3.36µM*; KAT2A inh: 2.9%; GLS inh: inconclusive

How did CCC(C)(C)NC(=O)c1ccc(Sc2nncn2C)c([N+](=O)[O-])c1 do in these assays?
PI4K2A inh: 3.6; VDR inh: -6.8%; PLK1 PBD inh: -29.5%; KAT2A inh: -0.4%; GLS inh: -5.7%

Results for CC(=O)OCC1=C(C(=O)OC(C)(C)C)N2C(=O)[C@@H](NC(=O)Cc3ccccc3)[C@H]2SC1 ?
PI4K2A inh: -4.6; VDR inh: inconclusive; PLK1 PBD inh: 16.8µM*; GLS inh: -4.2%

What do the screens show for `COc1ccc(/C=C/C(=O)Nc2ccc(NC(C)=O)cc2)cc1S(=O)(=O)N1CCOCC1`?
PI4K2A inh: -2.2; VDR inh: -15.1%; PLK1 PBD inh: 29.9µM*; KAT2A inh: 2.2%; GLS inh: -6.4%

How did O=[N+]([O-])c1ccc(Nc2ccccc2)nc1 do in these assays?
PI4K2A inh: -0.4; VDR inh: 4.2%; PLK1 PBD inh: 1.4%; KAT2A inh: -3.9%; GLS inh: 6.8%

How did Cc1ccn2cc(CCNC(=O)COc3ccccc3)nc2c1 do in these assays?
PI4K2A inh: -0.3; VDR inh: inconclusive; PLK1 PBD inh: 11.9µM*; KAT2A inh: 1.5%; GLS inh: -1.9%

Results for CCOC(=O)N1C(=O)C[C@](Sc2ccc(OC)cc2)(C(=O)N2CCN(C(C)=O)CC2)[C@H]1c1ccc(OC)cc1 ?
PI4K2A inh: 7.2

Results for Cc1c(C(=O)N(C)C2CCCCC2)sc2nc3ccc(N)cc3n12 ?
VDR inh: -28.4%; KAT2A inh: 2.8%

Results for CCC(=O)Nc1cccc(C(=O)/C=C/c2ccccc2)c1 ?
PI4K2A inh: 4.7; VDR inh: 50.1µM*; PLK1 PBD inh: -21.5%; KAT2A inh: -2.6%; GLS inh: 2.4%

How did Cc1c(CC(=O)O)c(=O)oc2c(C)c3occ(-c4ccc(Br)cc4)c3cc12 do in these assays?
PI4K2A inh: 4.5; VDR inh: inconclusive; PLK1 PBD inh: 29.9µM*; KAT2A inh: inconclusive; GLS inh: inconclusive

What do the screens show for `Cc1cc(C)c(NC(=O)CNC(=O)CNC(=O)C2CCCCC2)c(C)c1`?
PI4K2A inh: 1.1; VDR inh: -2.4%; PLK1 PBD inh: -16.1%; KAT2A inh: -0.1%; GLS inh: 7.3%

How did C=CCSc1nc(-c2ccccc2)c(C#N)c(=O)[nH]1 do in these assays?
PI4K2A inh: -3.6; VDR inh: 1.4%; PLK1 PBD inh: -7.6%; KAT2A inh: -25.4%; GLS inh: 21.7%

How did O=c1o[nH]c(-c2ccccc2)c1-c1ccccc1 do in these assays?
PI4K2A inh: -2.5; VDR inh: 2.3%; PLK1 PBD inh: -11.4%; GLS inh: -4.4%

Results for CCOC(=O)c1csc(NC(=O)C2CCCN(S(=O)(=O)c3cccs3)C2)n1 (stereo unspecified) ?
PI4K2A inh: -1.6

What do the screens show for `COc1ccc(/C=C2/CCC(CN3CCOCC3)C2=O)cc1` (stereo unspecified)?
PI4K2A inh: 39.7; VDR inh: inconclusive; PLK1 PBD inh: 5.32µM*; GLS inh: 14.2%

How did CCOC(=O)c1ccc(S(=O)(=O)N2CCN(C)CC2)cc1 do in these assays?
PI4K2A inh: 1.2; VDR inh: -7.6%; PLK1 PBD inh: -7.8%; KAT2A inh: 3.55µM*; GLS inh: -0.8%

Results for Cc1cc(-n2c(C)cc(C(=O)CSc3nnnn3-c3ccccc3)c2C)no1 ?
PI4K2A inh: 9.1; VDR inh: 10.0%; PLK1 PBD inh: 2.3%; KAT2A inh: -6.9%; GLS inh: -9.7%

How did C/C(=N/NC(=O)c1ccccc1O)c1ccc(N2C(=O)C3CCCCC3C2=O)cc1 (stereo unspecified) do in these assays?
PI4K2A inh: 0.7; VDR inh: 9.5%; PLK1 PBD inh: -6.4%; KAT2A inh: -18.9%; GLS inh: -5.6%
